This excerpt belongs to a sample that is enriched for hits.
MBNL1 CUG block: MBNL1-poly(CUG) RNA binding inhibition; Q9NR56; TR-FRET MBNL1-His/biotin-(CUG)12 binding, 665/545 ratio; Potency, µM (titrated, usually from 57.5 µM), without a hit: at the highest dose activity change, negative = inhibition, usual class: inhibitors; hit rate 0.036% among 280,000; AID 2675; active = well fitted inhibition curve with a large enough effect in the signal ratio, with a control signal flat, not every such curve was filed as active; inconclusive = small, poorly fitted or top-dose-only effect, or effect the other way, or a change in a side signal; inactive = no such curve, though single readings can be large or run the other way; the % refers to the signal ratio; note: potency is the fitted concentration of half-maximal effect; % is set by controls: 0 for no effect and ±100 for the full control effect
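MBNL1-His + Biotin-(CUG)12, cpd titration 92 nM–58 uM; Tb anti-His Ab 0.055 ng/ul, SA-XL665 5 nM (final); 60 min RT; ratiometric 665/545 nm, Ex 340 nm; normalized to buffer and full-complex controls.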
ClpP mod: qHTS Assay for Activators of ClpP | ATP-dependent Clp protease proteolytic subunit (Bacillus subtilis (strain 168)), P80244 | purified B. subtilis ClpP, FRET peptide cleavage, 20 min | Potency, µM (highest dose often 57.5 µM), without a hit: top-dose activity change, negative = active | hit rate 1.9% among 340,000; active = well fitted falling curve with a large enough effect; inconclusive = small, poorly fitted or top-dose-only effect; inactive = no such curve, though single readings can be large or run the other way; note: potency is the fitted concentration of half-maximal effect; the source files actives as falling curves though it sought activators and does not explain the sign; nearly all actives have a fitted effect of over 65% in size
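ClpP 10 microg/mL final, pH 8 Tris/KCl buffer with BSA, glycerol, Tween-20; compound pinned in; FRET-FV substrate; RT 20 min; Ex320/Em430; ΔFRET vs ADEP 5.8 microM, DMSO, no enzyme.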
Rango complex inh: Rango-importin beta binding inhibition | hit rate 0.031% among 340,000 | Q14974 | Potency, µM (highest dose often 92.2 µM), for inactives: at the highest dose inhibition of complex formation | Rango CFP/YFP FRET sensor + importin beta, 45 min;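 note: potency is the fitted concentration of half-maximal effect; 0% = DMSO wells and 100% = buffer wells lacking importin beta; nearly all actives have a fitted effect of over 15% in size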
Target sequence (Q14974 whole entry, looked up): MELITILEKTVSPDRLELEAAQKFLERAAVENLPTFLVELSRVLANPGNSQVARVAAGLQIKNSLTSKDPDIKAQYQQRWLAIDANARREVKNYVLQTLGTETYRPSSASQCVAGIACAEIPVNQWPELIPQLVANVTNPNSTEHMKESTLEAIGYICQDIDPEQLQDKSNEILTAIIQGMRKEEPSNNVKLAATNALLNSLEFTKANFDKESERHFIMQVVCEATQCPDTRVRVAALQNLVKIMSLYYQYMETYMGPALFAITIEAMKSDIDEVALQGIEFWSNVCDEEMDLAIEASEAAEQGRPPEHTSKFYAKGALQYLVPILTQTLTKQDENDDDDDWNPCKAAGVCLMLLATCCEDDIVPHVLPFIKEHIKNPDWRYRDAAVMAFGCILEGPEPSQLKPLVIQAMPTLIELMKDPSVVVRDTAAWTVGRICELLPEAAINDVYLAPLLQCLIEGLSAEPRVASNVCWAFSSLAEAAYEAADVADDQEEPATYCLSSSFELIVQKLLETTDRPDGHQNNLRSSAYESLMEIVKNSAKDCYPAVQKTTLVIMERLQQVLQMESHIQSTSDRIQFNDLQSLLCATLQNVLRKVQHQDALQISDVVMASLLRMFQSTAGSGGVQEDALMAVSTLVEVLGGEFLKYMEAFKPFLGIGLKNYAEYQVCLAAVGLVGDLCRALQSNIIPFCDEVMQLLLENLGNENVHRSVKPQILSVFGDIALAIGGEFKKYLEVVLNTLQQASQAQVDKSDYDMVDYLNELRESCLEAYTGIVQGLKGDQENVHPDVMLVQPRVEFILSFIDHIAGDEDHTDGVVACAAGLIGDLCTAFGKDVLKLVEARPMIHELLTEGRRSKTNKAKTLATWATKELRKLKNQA
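FRET biosensor (snurportin 1 IBB flanked by EYFP and cerulean), 50 nM, with compound 5 min, then 0.125 microM importin beta in PBS, 1 mM DTT, 0.02% Tween-20, 0.1% BSA. CFP/YFP ratio read after 45 min at room temperature; pre-read flags interference.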
CBFb-RUNX1 inh: blocks binding between human CBF-beta and RUNX1; Potency, µM (titrated, usually from 59.8 µM), for the others: at the top dose activity, negative = inhibition, most hits filed as inhibitors; AlphaScreen CBFb-His/RUNX1-biotin binding, biochemical; AID 1477; 230,000 tested, under 10 active; Q01196+Q13951; active = well fitted curve in the direction sought with a large enough effect; inconclusive = small, poorly fitted or top-dose-only effect, or effect the other way, or another doubt; inactive = no such curve, though single readings can be large or run the other way; note: % of control where 0% means no effect
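Proteins preincubated together for 20 min at RT before compound addition; 15 min later, nickel and streptavidin beads were added and left 90 min prior to AlphaScreen measurement.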
Rango release inh: prevents RanGTP from dissociating the Rango-importin beta complex; O95149+P62826; Biochemical FRET Rango-importin beta, RanGTP-induced dissociation; Potency, µM (series often up to 46.1 µM), inactives show at the top dose activity change, negative = inhibition; hit rate 0.071% among 340,000; AID 540253; note: potency is the fitted concentration of half-maximal effect; % of control where 0% means no effect; nearly all actives have a fitted effect of over 45% in size
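Rango/importin beta premix (0.1/0.25 uM final), PBS + 1 mM DTT + 0.02% Tween-20 + 0.1% BSA; cpd 5 min RT; FRET pre-read; + RanGTP-RCC1 (0.6 uM Ran, 2 mM GTP, 0.2 uM RCC1); 45 min RT; FRET post-read, ex 430, em 486/530 nm.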
Starred values were filed as active, the others as inactive; ? = inconclusive; . = no result shown. Unless noted, calls come from the whole dose curve.

SMILES | MBNL1 CUG block | ClpP mod | Rango complex inh | CBFb-RUNX1 inh | Rango release inh
CCCn1cc(S(=O)(=O)c2cccc(Cl)c2)c(=O)c2cc(F)c(N3CCN(CC)CC3)cc21 | . | -29.4% | . | . | .
Cc1c(Cl)cccc1-n1ncc(C(=O)Nc2ccc3c(c2)OCCO3)c1C1CCN(C(=O)OC(C)(C)C)CC1 | . | -4.5% | . | . | .
CCC(Sc1nc2ncccc2o1)C(=O)Nc1cccc(C)c1 (stereo unspecified) | . | 0.8% | . | . | .
COc1ccc(/C=N/n2c(N)c(S(=O)(=O)c3cccs3)c3nc4ccccc4nc32)cc1OC | 0.2% | 12.6µM* | 2.6% | 4.2% | -2.4%
Cc1cccc(NC(=O)N2CC(=O)Nc3sc4c(c3C2c2ccccc2)CCCC4)c1C (stereo unspecified) | . | -4.1% | . | . | .
O=C(c1ccccc1)c1nc[nH]c1C(=O)Nc1ccccn1 | ? | 28.2µM* | ? | 9.6% | 26.8%
Cc1ccc(CCNC(=O)c2ccc(CS(=O)(=O)c3ccc(Cl)cc3)o2)cc1 | . | 3.0% | . | . | .
C/C=C(\NNC(C)=O)c1ccc(O)cc1 | . | 1.8% | . | . | .
Cc1c(CNC2CCCCC2)c(C(=O)O)c(C)n1Cc1c(F)cccc1Cl | . | -0.3% | . | . | .
Cc1ccc(S(=O)(=O)Nc2ccccc2C(=O)NCC2CCCO2)cc1 (stereo unspecified) | -7.1% | ? | -2.0% | . | -13.5%
Cc1cc(N2CCOCC2)nc2ccc(NC(=O)C3CCC(C)CC3)cc12 (stereo unspecified) | 0.5% | 14.1µM* | 0.3% | 3.5% | -0.8%
COC(=O)C(CC(C)C)Oc1ccc2c(C)cc(=O)oc2c1 (stereo unspecified) | 2.7% | 15.8µM* | -1.6% | 3.4% | 6.4%
O=C(Cn1ncc2c(=O)oc3ccccc3c21)NCc1ccccc1Cl | . | -1.2% | . | . | .
COCCn1c(=O)[nH]c2cc(C(=O)NCc3ccccc3)ccc2c1=O | -3.5% | 14.1µM* | 3.4% | 3.5% | 1.7%
CC(=O)c1cc(CC=C(C)C)c(O)c(CC=C(C)C)c1O | -4.9% | 28.2µM* | 9.1% | 12.8% | 13.4%
CCOc1ccc2[nH]c(=O)c(CN(CCO)Cc3nnnn3CCc3ccccc3)cc2c1 | ? | 31.6µM* | 0.1% | -0.3% | -19.5%
CN(C)c1ccc(CNC(=O)Cn2c(-c3cccs3)cc3cc(Cl)ccc32)cc1 | . | 25.1µM* | . | . | .
O=S1(=O)CC(O)C(N2CCCCC2)C1 (stereo unspecified) | 0.6% | 11.2µM* | -0.3% | 8.0% | 6.8%
Nc1c(S(=O)(=O)c2cccs2)c2nc3ccccc3nc2n1/N=C/c1cccc(O)c1 | 15.5% | 2.82µM* | -5.5% | 8.4% | 32.6%
CCCCNC(=O)CCC(=O)Nc1ccc2nc(N3CCCCC3)cc(C)c2c1 | 4.9% | 3.4% | -4.7% | 3.6% | -14.2%
Cc1cccc(Oc2nc3ccccn3c(=O)c2/C=C(\C#N)C(=O)NC2CCS(=O)(=O)C2)c1 (stereo unspecified) | . | 25.1µM* | ? | -5.3% | ?
CCc1cccc2c(C(O)c3c[nH]c4ccccc34)c[nH]c12 (stereo unspecified) | . | -18.1% | . | . | .
Cc1ccc(S(=O)(=O)NCCc2nnc3ccc(SCc4ccc(F)cc4)nn23)cc1 | . | -3.4% | . | . | .
CCCNC(=O)NS(=O)(=O)c1cnccc1Sc1ccc(Cl)c(Cl)c1 | -4.1% | 22.4µM* | 2.8% | -2.7% | -1.3%
COc1ccc(NC(=O)C2CCC(CNS(=O)(=O)c3ccc(Br)s3)CC2)cc1OC (stereo unspecified) | . | 4.3% | . | . | .
CCSc1n[nH]c2nc3c(c(=O)n12)C1(CCCC1)Cc1ccccc1-3 | 7.6% | 14.1µM* | ? | 7.1% | -27.2%
COc1cc(OC)c(NC(=O)Cn2c(SCc3ccccc3F)nc3cccnc32)cc1Cl | . | -3.1% | . | . | .
C=CCn1c(=N)n(CC(=O)OCC)c2ccccc21 | -10.9% | 25.1µM* | 1.1% | 5.5% | -0.6%

High-throughput results as filed in PubChem.
